Growth data for 13 compounds are collected here from PubChem BioAssay (NCI).

SMILES strings stand for the structures. Compounds without any hit were thinned out: in the full panel of roughly 83,000, 20% have a hit.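 Compound tested at a single concentration for 48 hours in 96-well plates; a percent growth value below 10 was scored as active.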 Values without a mark were called inactive. Calls of active or inactive are those of the source.

Assay in all cases: NCI-60 one-dose screen, 48 h (100 = growth as untreated, 0 = no growth, -100 = all killed)
Holding throughout (conditions): 10 µM

Experiment [1] has as its system RPMI-8226 leukemia.
Experiment [2] concerns OVCAR-8 ovarian.
In experiment [3] the test system is OVCAR-5 ovarian.
Experiment [4] relates to OVCAR-4 ovarian.
The test system of experiment [5] is SK-OV-3 ovarian.
The test system of experiment [6] is IGROV1 ovarian.
Experiment [7] concerns OVCAR-3 ovarian.
Experiment [8] concerns HS 578T breast.
Experiment [9] concerns NCI/ADR-RES ovarian.

As to `Cc1cc(C)nc(SCC(=O)Nc2ccc(S(N)(=O)=O)cc2)n1`, the growth is 99.5% in experiment [1]; 105% in [2]; 107% in [3]; 112% in experiment [4]; 106% in [5]; 109% in experiment [6]. Moreover, the growth in [7] was 113%; in experiment [8], 114%; in experiment [9], 106%.
Turning to `O=C1Nc2ccc(Cl)cc2/C1=C/c1cccc(OCc2ccccc2)c1`, the growth was -28.1% (active) in [1]; 14.6% in experiment [2]; 69.2% in experiment [3]; 33.5% in experiment [4]; 75.3% in experiment [5]; 36.7% in [6]. Also, the growth in experiment [7] is 8.28% (active); in experiment [8] it was 6.44% (active); in [9], 8.34% (active).
In the case of `CN1CCN(c2ccc(Nc3nc(NCCCNC(=O)c4ccccc4)c4sccc4n3)cc2)CC1`, the growth in [1] was 14.8%; in experiment [2] it was 55.9%; in experiment [3], 88.4%; in experiment [4], 77.9%; in [5], 113%; in [6], 94.9%. The growth was 78.5% in experiment [7], 78.8% in experiment [8] and 82.3% in [9].
Take `O=C(Nc1ccc(OCc2ccccc2)cc1)Nc1ccc(Cl)c(C(F)(F)F)c1`: the growth in [1] was -30.4% (active); in experiment [2], 2.36% (active); in experiment [3] it was 18.5%; in experiment [4], 11.2%; in experiment [5], -29.7% (active); in experiment [6], 19%. In addition, the growth was 7.77% (active) in experiment [7], -0.0644% (active) in [8] and 1.39% (active) in [9].
For the compound `O=C(CSc1ccc(-c2ccc(Cl)cc2)nn1)Nc1ccc(Cl)c(C(F)(F)F)c1`, the growth in experiment [1] was 66.8%; in experiment [2] it was 76.4%; in experiment [3] it was 79.6%; in [4] it was 76.1%; in experiment [5], 75.4%; in [6], 70.9%. The growth in experiment [7] is 69.3%; in experiment [8], 70.6%; in experiment [9], 27.9%.
Regarding `CC(=O)Nc1ccc(-n2cnc3cc(-c4ccc(O)cc4)ccc32)cc1F`, the growth in experiment [1] was 14.3%; in experiment [2], 15.9%; in experiment [3] it was 42.7%; in experiment [4] it was 61%; in [5], 13%; in experiment [6], 35.9%. Besides, the growth in [7] is 6.74% (active); in [8], 18.7%; in experiment [9], 4.16% (active).
As to `C/C(=C\CC/C=C(\C)CC/C=C(\C)CC[C@@H](O)C(C)(C)O)CC/C=C(\C)CC[C@@H](O)C(C)(C)O`, the growth is -11.4% (active) in [1]; 47.6% in experiment [2]; 56.1% in [3]; 42% in [4]; 64.4% in experiment [5]; 76.8% in [6]. Further, the values for the growth in experiment [7], in experiment [8] and in experiment [9] were 42.6%, 39% and 30.2%, respectively.
Turning to `C=C(c1ccc(OC)c(N)c1)c1cc(C)nc2ccccc12`, the growth was 10.9% in experiment [1]; 8.32% (active) in experiment [2]; 26.3% in experiment [3]; 57.8% in experiment [4]; 21.7% in [5]; 17.1% in experiment [6]. Also, the results for the growth in [7], in [8] and in experiment [9] were -4.17% (active), 38.9% and -29% (active), respectively.
`CC(=O)Nc1ccc(-c2cn(-c3cccc(C(=O)Nc4cc(C(F)(F)F)cc(C(F)(F)F)c4)c3)nn2)cn1`: the growth in [1] is -43.7% (active); in [2] it was -32.8% (active); in experiment [3] it was -10.6% (active); in [4] it was -24.6% (active); in experiment [5] it was -21.1% (active); in [6], -38.4% (active). Besides, the growth was -30.9% (active) in [7], -9.63% (active) in experiment [8] and 1.76% (active) in experiment [9].
With `CN1CCN(c2ccc(Nc3nc(N4CCN(S(=O)(=O)c5ccc(F)cc5)CC4)c4sccc4n3)cc2)CC1`, the growth in experiment [1] is -24.2% (active); in experiment [2] it was -85% (active); in experiment [3], -96.8% (active); in [4], -89.3% (active); in experiment [5] it was -87.2% (active); in [6], -86.4% (active). Besides, the growth in experiment [7] is -79% (active); in experiment [8], -47.7% (active); in [9], -83% (active).
Consider `CCN1CCN(Cc2ccc(NC(=O)c3cccc(-n4cc(-c5ccc(NC(C)=O)nc5)nn4)c3)cc2C(F)(F)F)CC1`, for which the growth was 80.6% in experiment [1]; 99% in experiment [2]; 158% in experiment [3]; 98% in experiment [4]; 96.6% in experiment [5]; 127% in experiment [6]. Also, the growth was 131% in experiment [7], 101% in experiment [8] and 100% in experiment [9].
With `Cc1ccc([N+](=O)[O-])c(C(=O)Nc2ccc(-c3ccc4c(c3)NC(=O)/C4=C\c3ccc[nH]3)cc2)c1`, the growth in experiment [1] was 31.4%; in experiment [2], 25.6%; in [3] it was 55%; in experiment [4] it was 34.3%; in experiment [5], 109%; in experiment [6], 53.9%. Moreover, the values for the growth in [7], in [8] and in experiment [9] were 41.3%, 67.2% and 38%, respectively.
Take `Nc1cccnc1/C=N/NC(=S)NCCNC(=O)c1ccc(-n2nc(-c3ccccc3O)nc2-c2ccccc2O)cc1`: the growth is -3.08% (active) in [1]; 14.6% in experiment [2]; 26.3% in experiment [3]; 22.1% in [4]; 17.1% in [5]; 12.5% in experiment [6]. For the same compound, the growth is 39.6% in experiment [7], 34.6% in experiment [8] and 67.4% in experiment [9].
